# Legend:
# Experiment in all cases: DAPPL (digital affinity profiling via proximity ligation, sequencing); 10 mM Tris-HCl pH 7.5, 50 mM NaCl, 1 mM DTT, 4% glycerol, room temperature, 30 min; GST-TFs on glutathione beads, 16-mer random dsDNA library, 0.1% formaldehyde crosslink after washing; high values mean tight binding
# [1] = target: T1, FEV (Homo sapiens, UniProt Q99581 1-238); conditions: protein: recombinant; tags: N-terminal GST; dsDNA, one strand shown
# T1 sequence: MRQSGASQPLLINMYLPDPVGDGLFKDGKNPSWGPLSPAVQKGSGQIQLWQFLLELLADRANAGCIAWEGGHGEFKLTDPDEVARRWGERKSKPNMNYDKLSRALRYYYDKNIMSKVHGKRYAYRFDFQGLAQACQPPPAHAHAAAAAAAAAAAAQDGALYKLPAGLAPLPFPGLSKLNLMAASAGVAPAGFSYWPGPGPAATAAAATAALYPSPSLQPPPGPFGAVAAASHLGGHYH
# How it was run: (§1)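 Binding signal is defined as a hexamer's read frequency for one factor over its frequency for the tag-only sample. To obtain reads, GST-fused human transcription factors were expressed in yeast, captured on glutathione beads, barcoded with DNA and pooled with that sample. Pools met 200 nmole of a 16-mer random double-stranded DNA library in Tris/NaCl/DTT/glycerol buffer for 30 min at room temperature before washing, 0.1% formaldehyde crosslinking, proximity ligation (BsaI/T4 ligase, 1 h, 37 °C), PCR and Illumina NextSeq500 sequencing.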
# [2] = target: ETV5 (Homo sapiens, UniProt P41161 1-510); conditions: protein: recombinant; tags: N-terminal GST; dsDNA, one strand shown
# Sequence of ETV5 (P41161 whole entry): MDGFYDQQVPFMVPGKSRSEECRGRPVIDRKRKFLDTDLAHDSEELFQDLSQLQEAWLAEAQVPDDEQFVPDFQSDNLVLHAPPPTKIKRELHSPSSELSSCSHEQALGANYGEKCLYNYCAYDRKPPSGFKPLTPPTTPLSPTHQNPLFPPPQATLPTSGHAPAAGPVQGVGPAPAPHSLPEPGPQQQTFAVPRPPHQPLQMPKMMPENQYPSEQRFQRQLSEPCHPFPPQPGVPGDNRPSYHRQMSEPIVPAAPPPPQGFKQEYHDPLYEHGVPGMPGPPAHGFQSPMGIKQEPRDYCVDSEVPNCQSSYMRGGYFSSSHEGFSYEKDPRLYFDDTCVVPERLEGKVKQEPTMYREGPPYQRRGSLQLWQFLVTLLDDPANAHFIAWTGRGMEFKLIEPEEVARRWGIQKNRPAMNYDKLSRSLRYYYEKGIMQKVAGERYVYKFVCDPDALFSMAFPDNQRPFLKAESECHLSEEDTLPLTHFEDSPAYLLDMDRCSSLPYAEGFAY
# How it was run: as §1
# [3] = target: HSF1 (Homo sapiens, UniProt Q00613 1-529); conditions: protein: recombinant; tags: N-terminal GST; chain copies: 3; dsDNA, one strand shown
# Sequence of HSF1 (Q00613 whole entry): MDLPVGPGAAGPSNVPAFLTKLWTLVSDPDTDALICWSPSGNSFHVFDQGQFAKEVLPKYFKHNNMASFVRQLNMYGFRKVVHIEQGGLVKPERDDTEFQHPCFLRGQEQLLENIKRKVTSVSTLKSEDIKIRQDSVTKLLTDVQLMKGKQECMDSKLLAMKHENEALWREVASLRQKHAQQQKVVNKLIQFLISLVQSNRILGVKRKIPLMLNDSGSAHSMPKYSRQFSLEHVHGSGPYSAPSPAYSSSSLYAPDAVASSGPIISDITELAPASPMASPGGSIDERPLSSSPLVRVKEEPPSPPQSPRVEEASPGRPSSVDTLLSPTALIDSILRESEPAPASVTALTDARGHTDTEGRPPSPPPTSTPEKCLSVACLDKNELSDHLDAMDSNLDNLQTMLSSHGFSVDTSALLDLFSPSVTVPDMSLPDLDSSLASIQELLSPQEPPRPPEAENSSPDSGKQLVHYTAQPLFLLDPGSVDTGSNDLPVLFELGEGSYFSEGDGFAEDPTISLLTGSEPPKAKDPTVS
# How it was run: as §1
# [4] = target: T2, SPIC (Homo sapiens, UniProt Q8N5J4 1-248); conditions: protein: recombinant; tags: N-terminal GST; dsDNA, one strand shown
# T2 sequence: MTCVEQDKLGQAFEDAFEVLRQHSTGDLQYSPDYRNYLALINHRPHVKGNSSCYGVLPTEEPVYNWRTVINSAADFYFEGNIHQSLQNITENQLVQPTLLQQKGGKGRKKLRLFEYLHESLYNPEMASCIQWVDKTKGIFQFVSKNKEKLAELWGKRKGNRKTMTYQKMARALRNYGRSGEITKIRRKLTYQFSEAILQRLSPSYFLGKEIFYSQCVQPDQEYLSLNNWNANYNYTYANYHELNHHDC
# How it was run: as §1
# [5] = target: ELF4 (Homo sapiens, UniProt Q99607 1-663); conditions: protein: recombinant; tags: N-terminal GST; dsDNA, one strand shown
# Sequence of ELF4 (Q99607 whole entry): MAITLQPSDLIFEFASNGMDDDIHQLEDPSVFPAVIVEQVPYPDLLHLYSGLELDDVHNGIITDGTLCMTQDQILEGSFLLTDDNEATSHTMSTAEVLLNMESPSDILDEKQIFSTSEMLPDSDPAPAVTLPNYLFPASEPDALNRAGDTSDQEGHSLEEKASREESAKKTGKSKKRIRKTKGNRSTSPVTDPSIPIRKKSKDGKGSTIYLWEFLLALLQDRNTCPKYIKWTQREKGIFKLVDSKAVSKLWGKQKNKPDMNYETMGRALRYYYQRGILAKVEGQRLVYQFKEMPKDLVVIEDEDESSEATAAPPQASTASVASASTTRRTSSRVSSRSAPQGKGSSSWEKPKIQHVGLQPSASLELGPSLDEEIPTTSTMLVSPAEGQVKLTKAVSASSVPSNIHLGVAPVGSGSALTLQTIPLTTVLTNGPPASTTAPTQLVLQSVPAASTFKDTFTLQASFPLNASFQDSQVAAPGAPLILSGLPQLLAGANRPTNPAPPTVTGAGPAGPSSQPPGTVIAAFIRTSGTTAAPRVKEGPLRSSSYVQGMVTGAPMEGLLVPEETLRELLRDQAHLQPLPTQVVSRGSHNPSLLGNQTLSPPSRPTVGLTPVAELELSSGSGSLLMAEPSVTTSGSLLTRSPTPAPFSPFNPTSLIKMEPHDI
# How it was run: as §1
# [6] = target: T3, ELK4 (Homo sapiens, UniProt P28324-2 1-405); conditions: protein: recombinant; tags: N-terminal GST; dsDNA, one strand shown
# T3 sequence: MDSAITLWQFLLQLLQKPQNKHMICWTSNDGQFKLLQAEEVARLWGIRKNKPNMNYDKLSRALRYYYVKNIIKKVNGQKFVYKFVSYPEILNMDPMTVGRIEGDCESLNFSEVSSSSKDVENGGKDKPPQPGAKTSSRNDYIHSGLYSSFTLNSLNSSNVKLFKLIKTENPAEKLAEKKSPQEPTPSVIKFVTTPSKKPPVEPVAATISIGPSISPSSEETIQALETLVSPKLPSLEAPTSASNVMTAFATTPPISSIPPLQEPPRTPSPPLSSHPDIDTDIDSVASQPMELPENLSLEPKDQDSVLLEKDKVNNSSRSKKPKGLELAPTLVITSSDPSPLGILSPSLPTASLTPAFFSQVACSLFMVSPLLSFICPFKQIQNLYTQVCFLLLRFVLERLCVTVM
# How it was run: as §1
# [7] = target: T4, ETV2 (Homo sapiens, UniProt O00321 1-342); conditions: protein: recombinant; tags: N-terminal GST; dsDNA, one strand shown
# T4 sequence: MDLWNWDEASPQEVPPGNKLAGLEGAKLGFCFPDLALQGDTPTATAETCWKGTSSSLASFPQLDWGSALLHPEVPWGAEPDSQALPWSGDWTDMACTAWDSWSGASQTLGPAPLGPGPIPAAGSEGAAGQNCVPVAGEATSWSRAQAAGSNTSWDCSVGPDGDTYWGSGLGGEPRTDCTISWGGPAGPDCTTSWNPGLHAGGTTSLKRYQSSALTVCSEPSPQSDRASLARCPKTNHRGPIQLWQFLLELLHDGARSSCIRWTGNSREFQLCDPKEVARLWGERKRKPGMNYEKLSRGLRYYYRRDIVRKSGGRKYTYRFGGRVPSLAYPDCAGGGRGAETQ
# How it was run: as §1
# [8] = target: T5, ELF3 (Homo sapiens, UniProt P78545 1-371); conditions: protein: recombinant; tags: N-terminal GST; dsDNA, one strand shown
# T5 sequence: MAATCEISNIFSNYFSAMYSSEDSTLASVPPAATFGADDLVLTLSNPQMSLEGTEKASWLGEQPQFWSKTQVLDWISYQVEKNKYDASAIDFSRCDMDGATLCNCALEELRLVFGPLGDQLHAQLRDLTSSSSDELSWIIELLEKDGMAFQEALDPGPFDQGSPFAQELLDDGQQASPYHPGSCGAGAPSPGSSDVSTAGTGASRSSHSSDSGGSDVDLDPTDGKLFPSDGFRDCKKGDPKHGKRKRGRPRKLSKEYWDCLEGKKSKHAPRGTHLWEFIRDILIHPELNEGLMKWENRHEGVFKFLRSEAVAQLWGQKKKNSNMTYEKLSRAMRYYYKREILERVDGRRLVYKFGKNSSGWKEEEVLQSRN
# How it was run: as §1
# [9] = target: CRX (Homo sapiens, UniProt O43186 1-299); conditions: protein: recombinant; tags: N-terminal GST; dsDNA, one strand shown
# Sequence of CRX (O43186 whole entry): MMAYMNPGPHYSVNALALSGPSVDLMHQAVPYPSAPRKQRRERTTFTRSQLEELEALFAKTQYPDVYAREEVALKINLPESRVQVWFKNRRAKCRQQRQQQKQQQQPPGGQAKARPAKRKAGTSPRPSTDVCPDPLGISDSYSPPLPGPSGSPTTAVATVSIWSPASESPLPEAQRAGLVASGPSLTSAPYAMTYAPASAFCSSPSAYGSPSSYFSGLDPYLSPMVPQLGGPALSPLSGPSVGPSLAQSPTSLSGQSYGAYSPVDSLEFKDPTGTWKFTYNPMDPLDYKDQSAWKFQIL
# How it was run: as §1
# [10] = target: ETV1 (Homo sapiens, UniProt P50549 1-477); conditions: protein: recombinant; tags: N-terminal GST; dsDNA, one strand shown
# Sequence of ETV1 (P50549 whole entry): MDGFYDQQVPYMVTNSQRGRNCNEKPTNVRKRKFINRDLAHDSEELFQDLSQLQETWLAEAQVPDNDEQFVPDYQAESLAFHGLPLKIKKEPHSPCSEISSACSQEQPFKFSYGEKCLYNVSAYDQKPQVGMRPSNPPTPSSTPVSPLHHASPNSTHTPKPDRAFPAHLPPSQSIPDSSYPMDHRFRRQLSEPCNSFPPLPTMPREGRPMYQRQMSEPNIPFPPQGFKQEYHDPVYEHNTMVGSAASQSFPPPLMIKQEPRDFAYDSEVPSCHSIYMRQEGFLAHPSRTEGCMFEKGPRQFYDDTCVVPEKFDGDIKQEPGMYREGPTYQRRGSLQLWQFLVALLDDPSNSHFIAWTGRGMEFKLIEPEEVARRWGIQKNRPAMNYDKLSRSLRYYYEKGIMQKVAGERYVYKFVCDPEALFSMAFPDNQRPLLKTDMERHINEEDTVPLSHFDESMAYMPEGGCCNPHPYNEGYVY
# How it was run: as §1
# [11] = target: T6, ERF (Homo sapiens, UniProt P50548 1-548); conditions: protein: recombinant; tags: N-terminal GST; dsDNA, one strand shown
# T6 sequence: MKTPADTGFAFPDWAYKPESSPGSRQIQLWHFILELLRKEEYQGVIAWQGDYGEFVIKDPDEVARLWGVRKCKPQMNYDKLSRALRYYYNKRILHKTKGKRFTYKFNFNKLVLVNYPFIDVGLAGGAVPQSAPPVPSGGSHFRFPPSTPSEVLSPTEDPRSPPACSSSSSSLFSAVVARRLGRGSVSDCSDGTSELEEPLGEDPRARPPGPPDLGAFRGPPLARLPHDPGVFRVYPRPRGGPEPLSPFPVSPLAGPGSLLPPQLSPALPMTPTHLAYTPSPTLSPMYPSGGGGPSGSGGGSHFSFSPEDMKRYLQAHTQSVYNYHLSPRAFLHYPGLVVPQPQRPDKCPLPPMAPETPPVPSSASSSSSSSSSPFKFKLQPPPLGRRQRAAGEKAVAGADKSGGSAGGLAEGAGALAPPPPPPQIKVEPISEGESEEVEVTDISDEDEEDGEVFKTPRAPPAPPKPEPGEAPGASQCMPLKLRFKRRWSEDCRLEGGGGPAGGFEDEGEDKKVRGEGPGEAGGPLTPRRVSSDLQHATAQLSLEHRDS
# How it was run: as §1
# [12] = target: T7, ETV3L (Homo sapiens, UniProt Q6ZN32 1-361); conditions: protein: recombinant; tags: N-terminal GST; dsDNA, one strand shown
# T7 sequence: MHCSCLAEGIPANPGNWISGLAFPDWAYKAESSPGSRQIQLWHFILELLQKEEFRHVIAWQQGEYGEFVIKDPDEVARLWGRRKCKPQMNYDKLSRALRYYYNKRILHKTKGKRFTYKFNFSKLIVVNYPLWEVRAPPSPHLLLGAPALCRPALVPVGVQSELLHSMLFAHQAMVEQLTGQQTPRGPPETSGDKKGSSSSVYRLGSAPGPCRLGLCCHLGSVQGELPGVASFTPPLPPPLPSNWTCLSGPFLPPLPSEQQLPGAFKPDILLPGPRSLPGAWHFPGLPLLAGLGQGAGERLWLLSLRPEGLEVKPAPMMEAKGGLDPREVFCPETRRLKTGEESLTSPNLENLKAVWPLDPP
# How it was run: as §1
# [13] = target: T8, ETS2 (Homo sapiens, UniProt P15036 1-469); conditions: protein: recombinant; tags: N-terminal GST; dsDNA, one strand shown
# T8 sequence: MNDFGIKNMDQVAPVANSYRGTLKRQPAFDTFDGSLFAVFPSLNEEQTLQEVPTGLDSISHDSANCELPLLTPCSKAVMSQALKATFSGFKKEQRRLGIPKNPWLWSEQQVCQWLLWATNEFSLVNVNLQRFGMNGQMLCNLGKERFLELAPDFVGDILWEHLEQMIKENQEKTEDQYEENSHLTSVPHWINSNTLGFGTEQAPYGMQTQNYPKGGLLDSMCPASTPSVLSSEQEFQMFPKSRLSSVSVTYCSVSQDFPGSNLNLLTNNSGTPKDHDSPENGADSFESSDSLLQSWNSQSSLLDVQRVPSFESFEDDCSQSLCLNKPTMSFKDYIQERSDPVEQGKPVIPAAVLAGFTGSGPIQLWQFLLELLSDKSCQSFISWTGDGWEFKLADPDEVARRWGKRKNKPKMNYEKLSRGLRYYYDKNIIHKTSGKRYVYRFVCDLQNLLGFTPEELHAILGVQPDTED
# How it was run: as §1
# [14] = target: T9, SPDEF (Homo sapiens, UniProt O95238 1-335); conditions: protein: recombinant; tags: N-terminal GST; dsDNA, one strand shown
# T9 sequence: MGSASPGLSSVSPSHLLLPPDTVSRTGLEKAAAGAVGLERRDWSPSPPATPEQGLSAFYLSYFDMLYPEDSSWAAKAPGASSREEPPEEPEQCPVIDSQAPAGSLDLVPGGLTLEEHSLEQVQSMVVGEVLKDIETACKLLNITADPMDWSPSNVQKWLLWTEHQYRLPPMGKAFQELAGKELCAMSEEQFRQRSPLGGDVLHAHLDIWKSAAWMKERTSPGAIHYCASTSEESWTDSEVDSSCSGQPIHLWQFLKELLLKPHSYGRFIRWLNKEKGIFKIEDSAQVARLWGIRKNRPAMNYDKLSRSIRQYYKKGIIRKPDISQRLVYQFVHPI
# How it was run: as §1
# [15] = target: T10, ETV7 (Homo sapiens, UniProt Q9Y603 1-341); conditions: protein: recombinant; tags: N-terminal GST; dsDNA, one strand shown
# T10 sequence: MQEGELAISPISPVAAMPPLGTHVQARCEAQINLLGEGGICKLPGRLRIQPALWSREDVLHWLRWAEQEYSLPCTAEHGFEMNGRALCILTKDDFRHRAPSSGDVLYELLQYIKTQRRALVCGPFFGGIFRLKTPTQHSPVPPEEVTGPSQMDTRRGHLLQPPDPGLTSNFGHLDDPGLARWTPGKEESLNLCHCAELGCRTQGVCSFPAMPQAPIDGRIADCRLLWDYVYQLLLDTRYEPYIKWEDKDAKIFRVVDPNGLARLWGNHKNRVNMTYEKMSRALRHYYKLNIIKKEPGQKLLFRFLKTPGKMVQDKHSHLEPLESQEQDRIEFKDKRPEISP
# How it was run: as §1
# [16] = target: T11, ELF5 (Homo sapiens, UniProt Q9UKW6-2 1-255); conditions: protein: recombinant; tags: N-terminal GST; dsDNA, one strand shown
# T11 sequence: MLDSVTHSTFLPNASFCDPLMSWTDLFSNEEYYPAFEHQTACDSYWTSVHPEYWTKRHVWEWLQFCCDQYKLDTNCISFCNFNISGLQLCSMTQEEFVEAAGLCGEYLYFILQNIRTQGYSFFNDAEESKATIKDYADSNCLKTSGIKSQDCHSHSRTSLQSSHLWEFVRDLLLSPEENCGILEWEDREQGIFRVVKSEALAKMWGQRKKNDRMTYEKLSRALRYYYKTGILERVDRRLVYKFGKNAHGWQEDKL
# How it was run: as §1
# [17] = target: T12, ETV3 (Homo sapiens, UniProt P41162-2 1-143); conditions: protein: recombinant; tags: N-terminal GST; dsDNA, one strand shown
# T12 sequence: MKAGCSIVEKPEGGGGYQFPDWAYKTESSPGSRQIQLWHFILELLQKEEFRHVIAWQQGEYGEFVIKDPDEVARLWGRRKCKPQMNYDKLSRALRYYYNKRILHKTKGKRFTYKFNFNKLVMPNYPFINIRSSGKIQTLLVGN
# How it was run: as §1
# [18] = target: ETV6 (Homo sapiens, UniProt P41212 1-452); conditions: protein: recombinant; tags: N-terminal GST; dsDNA, one strand shown
# Sequence of ETV6 (P41212 whole entry): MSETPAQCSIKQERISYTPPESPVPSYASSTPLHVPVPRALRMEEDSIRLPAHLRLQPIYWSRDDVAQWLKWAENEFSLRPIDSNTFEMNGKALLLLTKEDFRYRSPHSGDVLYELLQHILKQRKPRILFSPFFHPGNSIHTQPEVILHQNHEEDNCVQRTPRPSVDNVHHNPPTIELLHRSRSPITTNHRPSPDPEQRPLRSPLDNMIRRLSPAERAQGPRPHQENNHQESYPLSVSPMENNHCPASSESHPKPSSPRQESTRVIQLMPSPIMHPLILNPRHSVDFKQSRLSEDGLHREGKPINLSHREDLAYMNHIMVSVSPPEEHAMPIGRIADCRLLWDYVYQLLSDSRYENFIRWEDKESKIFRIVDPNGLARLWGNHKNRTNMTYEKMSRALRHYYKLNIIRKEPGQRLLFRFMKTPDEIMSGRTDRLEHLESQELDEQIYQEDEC
# How it was run: as §1
sequence,measurement,setting,value
ATACTG,binding signal,[1],"1.04 fold enrichment (6-mer frequency, TF over GST control)"
same,binding signal,[2],"1.15 fold enrichment (6-mer frequency, TF over GST control)"
same,binding signal,[3],"1.06 fold enrichment (6-mer frequency, TF over GST control)"
same,binding signal,[4],"1.06 fold enrichment (6-mer frequency, TF over GST control)"
same,binding signal,[5],"1.16 fold enrichment (6-mer frequency, TF over GST control)"
same,binding signal,[6],"1.29 fold enrichment (6-mer frequency, TF over GST control)"
same,binding signal,[7],"1.32 fold enrichment (6-mer frequency, TF over GST control)"
same,binding signal,[8],"1.18 fold enrichment (6-mer frequency, TF over GST control)"
same,binding signal,[9],"1.11 fold enrichment (6-mer frequency, TF over GST control)"
same,binding signal,[10],"1.05 fold enrichment (6-mer frequency, TF over GST control)"
same,binding signal,[11],"1.14 fold enrichment (6-mer frequency, TF over GST control)"
same,binding signal,[12],"1.23 fold enrichment (6-mer frequency, TF over GST control)"
same,binding signal,[13],"1.1 fold enrichment (6-mer frequency, TF over GST control)"
same,binding signal,[14],"1.18 fold enrichment (6-mer frequency, TF over GST control)"
same,binding signal,[15],"1.09 fold enrichment (6-mer frequency, TF over GST control)"
same,binding signal,[16],"1.07 fold enrichment (6-mer frequency, TF over GST control)"
same,binding signal,[17],"1.12 fold enrichment (6-mer frequency, TF over GST control)"
same,binding signal,[18],"1.07 fold enrichment (6-mer frequency, TF over GST control)"

# From paper PMC7862700, “An all-to-all approach to the identification of sequence-specific readers for epigenetic DNA modifications on cytosine”
